The values below come from PubChem BioAssay (NCI).

Compounds without any hit were thinned out: in the full panel of roughly 79,000, 15% have a hit. Values without a mark were called inactive. The source made the active and inactive calls. No stated cut-off is given here; in the data, active means growth inhibition above about 70%; inactive means the rest.

Test [1] in a line: NCI Yeast Anticancer Drug Screen. Data for the rad50 strain (AID 155).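 Further: 0% = growth of vehicle-only cultures of the same strain.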 Particulars: S. cerevisiae rad50 strain growth inhibition; at 50.0 µM; stronger effect = higher value. In a few lines:
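Relative growth inhibition (compound vs vehicle) was measured in yeast with a defined repair-gene alteration.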

A short description of test [2]: NCI Yeast Anticancer Drug Screen. Data for the mec2-1 strain (AID 157). Particulars: S. cerevisiae mec2-1 strain, at 50.0 µM, stronger effect = higher value. An outline of the steps:
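Readout is yeast growth inhibition, normalised to vehicle-treated controls, in the mec2-1 strain exposed to compound.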

Test [3] in a line: NCI Yeast Anticancer Drug Screen. Data for the sgs1 mgt1 strain (AID 161).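 Further: 0% = growth of cultures given vehicle only.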 Particulars: S. cerevisiae sgs1 mgt1 strain, at 50.0 µM, stronger effect = higher value. In a few lines: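 Growth of a repair-deficient yeast mutant was monitored after compound treatment and expressed as inhibition relative to vehicle-treated cultures.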
A short description of test [4]: NCI Yeast Anticancer Drug Screen. Data for the cln2 rad14 strain (AID 165).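 Further: 0% = growth equal to vehicle treated cultures.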 Conditions: S. cerevisiae cln2 rad14 strain, at 50.0 µM, stronger effect = higher value. In a few lines: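 Relative to vehicle controls, growth inhibition of compound-treated cln2 rad14 yeast was recorded.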
A short description of test [5]: NCI Yeast Anticancer Drug Screen. Data for the bub3 strain (AID 167). Particulars: S. cerevisiae bub3 mutant strain, at 50.0 µM, stronger effect = higher value. An outline of the steps: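 Screening used yeast with an engineered genetic alteration affecting cell cycle control. Compound-exposed cultures were compared with vehicle cultures, and reduced growth was taken as inhibition.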

Test [6] can be described thus: NCI Yeast Anticancer Drug Screen. Data for the mlh1 rad18 strain (AID 175). Particulars: S. cerevisiae mlh1 rad18 strain growth inhibition; at 50.0 µM; stronger effect = higher value. An outline of the steps: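 Test agents were incubated with a yeast strain of defined genotype (DNA damage repair defect). Inhibition of growth was derived by comparison with vehicle-exposed cultures.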

Turning to `Cc1cc(C)c2cccc-2c(C)c1`, the growth inhibition in test [1] was -11.8%; in test [2] it was -11.3%; in test [3] it was -12.3%; in test [4], -6.15%; in test [5], -4.9%; in test [6] it was -9.95%.

`COCc1ccc(C(=O)Nc2c(N)ncnc2N)cc1`: the growth inhibition in test [1] is 5.4%; in test [2], 13.7%; in test [3], -0.15%; in test [4], 0.9%; in test [5], 23.7%; in test [6], -0.1%.

For the compound `C=CCOC(=O)C(C)OC(=O)/C(Cl)=C/C(=O)O` (centres undefined), the growth inhibition in test [1] is -2.45%; in test [2], 7.25%; in test [3], 16.4%; in test [4], -29.4%; in test [5], 10.5%; in test [6], 6.15%.

`CCC(=O)Oc1ccc(Cl)cc1C`: the growth inhibition in test [1] was -0.3%; in test [2], 7.7%; in test [3], 1.75%; in test [4], 5.55%; in test [5], 1.75%; in test [6] it was -13.3%.

As for `COC(=O)c1cccc2cnccc12`, the growth inhibition was 2.2% in test [1]; -5.7% in test [2]; 3.6% in test [3]; -48% in test [4]; 7.65% in test [5]; 3.75% in test [6].

Regarding `O=C(O)CCCCC(=O)c1cc(O)ccc1O`, the growth inhibition is 15.3% in test [1]; 10.1% in test [2]; 2.55% in test [3]; -53.3% in test [4]; -15.3% in test [5]; -3.45% in test [6].

In the case of `C=Cc1c(C)c2cc3[nH]c(cc4nc(cc5nc(cc1[nH]2)C(C)=C5CCC(=O)OC)C(CCC(=O)OC)=C4C)c(C)c3C=C`, the growth inhibition in test [1] is 8.1%; in test [2], 6.45%; in test [3], 10.3%; in test [4], 13.1%; in test [5], -1.05%; in test [6], -5.85%.

With `N#CC1(C(c2cccc3ccccc23)c2cccc3ccc4ccccc4c23)CC(=O)OC1=O` (centres undefined), the growth inhibition in test [1] was 5.25%; in test [2] it was -11.4%; in test [3], 14.1%; in test [4], 12.1%; in test [5], -2.55%; in test [6], 9.65%.

For the compound `O=[N+]([O-])c1ccc(Nc2ccccc2)nc1`, the growth inhibition in test [1] is -22.7%; in test [2] it was -35.5%; in test [3], 7.35%; in test [4] it was 2.7%; in test [5], -5.5%; in test [6] it was -5.05%.

For `CN(C)c1cccc2c1C(=O)C=CC21c2ccc(N(C)C)c3c(N(C)C)ccc(c23)C(c2ccccc2)C1c1ccccc1` (centres undefined), the growth inhibition in test [1] is -6.15%; in test [2], -11.4%; in test [3], -4.55%; in test [4], -27.3%; in test [5], -31.6%; in test [6], -8.75%.

As to `COc1ccc2c3c([nH]c2c1)C1CC2C(CC(O)C(OC)C2C(=O)O)CN1CC3` (centres undefined), the growth inhibition was -6.35% in test [1]; -23.7% in test [2]; -1.75% in test [3]; 15.2% in test [4]; 0.15% in test [5]; -4.9% in test [6].

Consider `Cc1nc2cncnc2n(CCN2CCOCC2)c1=O`, for which the growth inhibition is 15.1% in test [1]; 16.2% in test [2]; 23.2% in test [3]; -2.35% in test [4]; -2.45% in test [5]; 20.4% in test [6].

Take `c1ccc(COC2COC(c3ccccc3)OC2)cc1` (centres undefined): the growth inhibition in test [1] is 5.95%; in test [2], -35%; in test [3] it was 0.7%; in test [4] it was 16.9%; in test [5], 7.45%; in test [6], 3.15%.

Regarding `CCC1CN2N=Cc3ccccc3C2=N1` (centres undefined), the growth inhibition was -13.7% in test [1]; 5.35% in test [2]; -5% in test [3]; -43.5% in test [4]; -22.7% in test [5]; -15.8% in test [6].

As for `Cc1ccc(C2(O)CCCCC2)cc1`, the growth inhibition in test [1] is -9.8%; in test [2], -8.45%; in test [3], -32%; in test [4] it was 26.2%; in test [5], -8.95%; in test [6], 7.1%.

For the compound `Nc1nnc2nc(CC(=O)c3ccc4ccccc4c3)c(=O)[nH]n12`, the growth inhibition is -1.85% in test [1]; 10.9% in test [2]; -0.1% in test [3]; -21.2% in test [4]; -4.15% in test [5]; 2.05% in test [6].

Take `CC1(C)OCC2OC(O)C(OS(=O)(=O)c3ccc([N+](=O)[O-])cc3)C2O1` (centres undefined): the growth inhibition is -5.5% in test [1]; -2.55% in test [2]; -0.5% in test [3]; -33% in test [4]; -10.9% in test [5]; -30.3% in test [6].

Turning to `Nc1cc(Cl)cc2[nH]c(=O)c3cc(Cl)ccc3c12`, the growth inhibition in test [1] is 39.8%; in test [2], 7.25%; in test [3], 13.6%; in test [4], 5.35%; in test [5], 17.2%; in test [6] it was 38%.

Take `CCN(CC)C(=O)CN`: the growth inhibition is 8.9% in test [1]; 0.6% in test [2]; 9.1% in test [3]; -3.05% in test [4]; 3.3% in test [5]; -8.15% in test [6].

Consider `Cc1cc(OC(=O)c2ccccc2)cc(C)c1OC(=O)c1ccccc1`, for which the growth inhibition in test [1] was 10%; in test [2], 2.9%; in test [3], 0.1%; in test [4], -6.15%; in test [5], 7.15%; in test [6] it was -6.7%.

With `CCCCCCC1CCC(OC(C)=O)CC1` (centres undefined), the growth inhibition was 5.65% in test [1]; -4% in test [2]; -1.1% in test [3]; -0.9% in test [4]; 1.7% in test [5]; 0.55% in test [6].

`O=[N+]([O-])c1ccccc1OC1OC(CO)C(O)C(O)C1O` (centres undefined): the growth inhibition is -2.35% in test [1]; -5.6% in test [2]; 14.2% in test [3]; -33.8% in test [4]; -14.8% in test [5]; 7.2% in test [6].

On to `COc1cc2c[n+](C)c3c4ccccc4ccc3c2cc1OC`, for which the growth inhibition is 40.4% in test [1]; 55.2% in test [2]; 18.9% in test [3]; 2.75% in test [4]; 22.2% in test [5]; 38.5% in test [6].

In the case of `O=C(O)C(Br)C(Br)C(=O)Nc1ccc(Br)cc1` (centres undefined), the growth inhibition in test [1] is -6.35%; in test [2], -24.4%; in test [3] it was 22.8%; in test [4] it was -3.85%; in test [5], 34.1%; in test [6] it was 27.4%.

Consider `CC/C=C/C(C)c1cc(C(=O)O)ccc1OC` (centres undefined), for which the growth inhibition is 10.9% in test [1]; 4.3% in test [2]; 13.4% in test [3]; 6.55% in test [4]; -13.2% in test [5]; 18% in test [6].

Turning to `N#C/C(=C\c1cccnc1)c1ccc(Br)cc1`, the growth inhibition is 59.4% in test [1]; 36.4% in test [2]; 41.8% in test [3]; 14.3% in test [4]; 43.5% in test [5]; 70% (active) in test [6].

With `CN(C)c1ccc(C(Cc2ccccc2)C2NC(=S)NC2=O)cc1` (centres undefined), the growth inhibition in test [1] is -6%; in test [2], -34.5%; in test [3] it was 11.2%; in test [4], 11.3%; in test [5], 7.7%; in test [6] it was -40.5%.

As for `COC(=O)C1=CON2C3CC4CC(C3)CC(C4)C12C` (centres undefined), the growth inhibition is -2% in test [1]; -30.6% in test [2]; -8.95% in test [3]; -14.2% in test [4]; -18.4% in test [5]; -5.9% in test [6].

For `Nc1ccc2ccc(S(=O)(=O)O)cc2c1`, the growth inhibition in test [1] was -17.7%; in test [2], -19.9%; in test [3] it was -31.4%; in test [4], -23.3%; in test [5], -8.8%; in test [6], -17.9%.

Regarding `O=C(/C=C/C=C/c1ccccc1)CCc1ccccc1`, the growth inhibition in test [1] was 6.75%; in test [2] it was 17.2%; in test [3] it was 24.2%; in test [4], 30.6%; in test [5], 16.2%; in test [6], -29.4%.

Take `CCn1cc2c(=O)n3ncn(-c4ccc(Br)cc4)c3nc2n1`: the growth inhibition is -8.05% in test [1]; 9.75% in test [2]; 3.2% in test [3]; -16.4% in test [4]; -28.8% in test [5]; -12.2% in test [6].

For `NC(=O)C(CC(=O)O)NC(=O)c1ccccc1` (centres undefined), the growth inhibition in test [1] was 8.05%; in test [2], 1.15%; in test [3], 3.45%; in test [4], -35%; in test [5], -10.7%; in test [6] it was 10.1%.

With `CC1Cn2c(nnc2-c2ccccc2O)S1` (centres undefined), the growth inhibition in test [1] was -14.1%; in test [2], 0.6%; in test [3], -3.25%; in test [4], -2.95%; in test [5], -15.3%; in test [6], -12.6%.

With `OCC(O)C(O)C(O)C(O)/C=N\Nc1ccccc1` (centres undefined), the growth inhibition in test [1] is 43.3%; in test [2], 67%; in test [3], 62.8%; in test [4], 34.1%; in test [5] it was 81% (active); in test [6] it was 89.1% (active).

With `C=C1CCC23CC(CC[C@@H]2[C@@]12C[C@@H](c1ccoc1)OC2=O)OC3=O` (some centres undefined), the growth inhibition in test [1] was 2.6%; in test [2], -12.6%; in test [3], -8.6%; in test [4], -5.1%; in test [5], 5.35%; in test [6], 1.8%.

For `C#CCn1cc(F)c(=O)n(CC#C)c1=O`, the growth inhibition is -50.2% in test [1]; -30.8% in test [2]; -4.55% in test [3]; -33.9% in test [4]; -0.05% in test [5]; -2.05% in test [6].

Take `O=C1NC2CCC(NC(=O)N1c1ccccc1)C1=C2C1`: the growth inhibition in test [1] was -28.6%; in test [2] it was -8.85%; in test [3], -5.7%; in test [4], -0.8%; in test [5] it was -3.4%; in test [6] it was -32.1%.

Take `O=C(c1ccccc1)C1C(C(=O)c2ccccc2)C(c2ccccc2)N(c2ccccc2)C1c1ccccc1` (centres undefined): the growth inhibition in test [1] is 27.4%; in test [2], 17.8%; in test [3], -27.1%; in test [4], 18.9%; in test [5] it was -12.2%; in test [6], -75.2%.

Turning to `COc1nc(NC2OCC(O)C(O)C2O)c(NC2OCC(O)C(O)C2O)c(=O)n1C` (centres undefined), the growth inhibition in test [1] is -7.5%; in test [2], -1.7%; in test [3], -11.6%; in test [4], 22.5%; in test [5], -31.1%; in test [6] it was -12.2%.
